Laboratory results reported in the supplement of paper PMC4022240.
± gives the standard deviation.

Tests used:
Assay in all cases: peptide microarray binding signal (635 nm), min-max normalized on array (fraction of array maximum); higher = stronger binding
Conditions in all cases: peptide region: H4 16-28
[1] = target: T1, HaloTag-ATRX ADD domain (163-292)
T1 chain: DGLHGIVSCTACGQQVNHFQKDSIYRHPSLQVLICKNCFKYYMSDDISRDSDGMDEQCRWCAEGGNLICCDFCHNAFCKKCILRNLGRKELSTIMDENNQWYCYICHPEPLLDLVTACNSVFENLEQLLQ
Outline: (§1)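 Within each library, mean intensities of triplicate spots were min-max scaled to give the binding signal. The spots were histone 13-mer peptide–cellulose conjugates on nitrocellulose with a Cy3 tracer, blocked overnight at 4°C. They were then probed for 1 h at 4°C using biotin-labelled HaloTag reader fusions (10 nM to 1 μM) with streptavidin-Alexa Fluor 647 or rabbit histone antibodies (1:10,000 to 1:2,000) with anti-rabbit Alexa 647, and scanned at 635 nm for signal and 532 nm for misprints on an Axon GenePix 4000B.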

[2] = target: HaloTag-ING2 PHD (mouse Ing2 200-280)
Outline: as §1

[3] = target: anti-H3K4me3 antibody ab8580
Outline: as §1

[4] = target: anti-H3K9me3 antibody ab8898
Outline: as §1

[5] = peptide modifications: H4R19me1 H4K20me1, binder concentration: 1:2,000 dilution
[6] = peptide modifications: H4R19me1 H4K20me1, binder concentration: 1:10,000 dilution
[7] = peptide modifications: H4R19me1 H4K20me2, binder concentration: 1:2,000 dilution
[8] = peptide modifications: H4R19me1 H4K20me2, binder concentration: 1:10,000 dilution
[9] = peptide modifications: H4R19me1 H4K20me3, binder concentration: 1:2,000 dilution
[10] = peptide modifications: H4R19me1 H4K20me3, binder concentration: 1:10,000 dilution
[11] = peptide modifications: H4R19me2a H4K20ac, binder concentration: 1:2,000 dilution
[12] = peptide modifications: H4R19me2a H4K20ac, binder concentration: 1:10,000 dilution
[13] = peptide modifications: H4R19me2a H4K20me1, binder concentration: 1:2,000 dilution
[14] = peptide modifications: H4R19me2a H4K20me1, binder concentration: 1:10,000 dilution
[15] = peptide modifications: H4R19me2a H4K20me2, binder concentration: 1:2,000 dilution
[16] = peptide modifications: H4R19me2a H4K20me2, binder concentration: 1:10,000 dilution
[17] = peptide modifications: H4R19me2a H4K20me3, binder concentration: 1:2,000 dilution
[18] = peptide modifications: H4R19me2a H4K20me3, binder concentration: 1:10,000 dilution
[19] = peptide modifications: H4R19me2a, binder concentration: 1:2,000 dilution
[20] = peptide modifications: H4R19me2s H4K20me1, binder concentration: 1:2,000 dilution
[21] = peptide modifications: H4R19me2s H4K20me1, binder concentration: 1:10,000 dilution
[22] = peptide modifications: H4R19me2s H4K20me2, binder concentration: 1:2,000 dilution
[23] = peptide modifications: H4R19me2s H4K20me2, binder concentration: 1:10,000 dilution

## KRHRKVLRDNIQG [H4 16-28 K R H Rme Kme V L R D N I Q G]
[1]; peptide modifications: H4R19me1 H4K20me1, binder concentration: 50 nM
  peptide microarray binding signal: 0.00552 ± 0.00017
[1]; peptide modifications: H4R19me1 H4K20me1, binder concentration: 500 nM
  peptide microarray binding signal: 0.01 ± 0.00041
[2]; peptide modifications: H4R19me1 H4K20me1, binder concentration: 10 nM
  peptide microarray binding signal: 0.00961 ± 0.00044
[2]; peptide modifications: H4R19me1 H4K20me1, binder concentration: 100 nM
  peptide microarray binding signal: 0.0145 ± 0.0033
[3]; [5]
  peptide microarray binding signal: 0.0027 ± 0.00027
[3]; [6]
  peptide microarray binding signal: 0.002511 ± 2.2e-05
[4]; [5]
  peptide microarray binding signal: 0.00143 ± 4.1e-05
[4]; [6]
  peptide microarray binding signal: 0.002133 ± 2e-05

## KRHRKVLRDNIQG [H4 16-28 K R H Rme Kme2 V L R D N I Q G]
[1]; peptide modifications: H4R19me1 H4K20me2, binder concentration: 50 nM
  peptide microarray binding signal: 0.00404 ± 8.4e-05
[1]; peptide modifications: H4R19me1 H4K20me2, binder concentration: 500 nM
  peptide microarray binding signal: 0.00943 ± 0.001
[2]; peptide modifications: H4R19me1 H4K20me2, binder concentration: 10 nM
  peptide microarray binding signal: 0.00847 ± 0.00051
[2]; peptide modifications: H4R19me1 H4K20me2, binder concentration: 100 nM
  peptide microarray binding signal: 0.0223 ± 0.0015
[3]; [7]
  peptide microarray binding signal: 0.00219 ± 0.0001
[3]; [8]
  peptide microarray binding signal: 0.002 ± 4.9e-05
[4]; [7]
  peptide microarray binding signal: 0.00116 ± 9e-05
[4]; [8]
  peptide microarray binding signal: 0.00254 ± 0.00041

## KRHRKVLRDNIQG [H4 16-28 K R H Rme Kme3 V L R D N I Q G]
[1]; peptide modifications: H4R19me1 H4K20me3, binder concentration: 50 nM
  peptide microarray binding signal: 0.0047 ± 0.00026
[1]; peptide modifications: H4R19me1 H4K20me3, binder concentration: 500 nM
  peptide microarray binding signal: 0.00638 ± 0.00038
[2]; peptide modifications: H4R19me1 H4K20me3, binder concentration: 10 nM
  peptide microarray binding signal: 0.0104 ± 0.00011
[2]; peptide modifications: H4R19me1 H4K20me3, binder concentration: 100 nM
  peptide microarray binding signal: 0.0129 ± 0.00048
[3]; [9]
  peptide microarray binding signal: 0.00636 ± 0.00079
[3]; [10]
  peptide microarray binding signal: 0.00867 ± 0.00021
[4]; [9]
  peptide microarray binding signal: 0.0157 ± 0.0041
[4]; [10]
  peptide microarray binding signal: 0.00871 ± 0.00013

## KRHRKVLRDNIQG [H4 16-28 K R H Rme2a Kac V L R D N I Q G]
[1]; peptide modifications: H4R19me2a H4K20ac, binder concentration: 50 nM
  peptide microarray binding signal: 0.003699 ± 3e-05
[1]; peptide modifications: H4R19me2a H4K20ac, binder concentration: 500 nM
  peptide microarray binding signal: 0.006
[2]; peptide modifications: H4R19me2a H4K20ac, binder concentration: 10 nM
  peptide microarray binding signal: 0.00871 ± 0.00039
[2]; peptide modifications: H4R19me2a H4K20ac, binder concentration: 100 nM
  peptide microarray binding signal: 0.0218 ± 0.0012
[3]; [11]
  peptide microarray binding signal: 0.000774 ± 2.5e-05
[3]; [12]
  peptide microarray binding signal: 0.00171 ± 3.3e-05
[4]; [11]
  peptide microarray binding signal: 0.0004379 ± 4.2e-06
[4]; [12]
  peptide microarray binding signal: 0.001211 ± 1.2e-05

## KRHRKVLRDNIQG [H4 16-28 K R H Rme2a Kme V L R D N I Q G]
[1]; peptide modifications: H4R19me2a H4K20me1, binder concentration: 50 nM
  peptide microarray binding signal: 0.00382 ± 5.3e-05
[1]; peptide modifications: H4R19me2a H4K20me1, binder concentration: 500 nM
  peptide microarray binding signal: 0.008 ± 0.00032
[2]; peptide modifications: H4R19me2a H4K20me1, binder concentration: 10 nM
  peptide microarray binding signal: 0.00782 ± 0.00021
[2]; peptide modifications: H4R19me2a H4K20me1, binder concentration: 100 nM
  peptide microarray binding signal: 0.0127 ± 0.0032
[3]; [13]
  peptide microarray binding signal: 0.0308 ± 0.032
[3]; [14]
  peptide microarray binding signal: 0.00188 ± 8.8e-05
[4]; [13]
  peptide microarray binding signal: 0.000966 ± 4.1e-05
[4]; [14]
  peptide microarray binding signal: 0.0015 ± 4.4e-05

## KRHRKVLRDNIQG [H4 16-28 K R H Rme2a Kme2 V L R D N I Q G]
[1]; peptide modifications: H4R19me2a H4K20me2, binder concentration: 50 nM
  peptide microarray binding signal: 0.0248 ± 0.0013
[1]; peptide modifications: H4R19me2a H4K20me2, binder concentration: 500 nM
  peptide microarray binding signal: 0.0149 ± 0.00068
[2]; peptide modifications: H4R19me2a H4K20me2, binder concentration: 10 nM
  peptide microarray binding signal: 0.0209 ± 0.0011
[2]; peptide modifications: H4R19me2a H4K20me2, binder concentration: 100 nM
  peptide microarray binding signal: 0.0188 ± 0.00076
[3]; [15]
  peptide microarray binding signal: 0.00119 ± 1.7e-05
[3]; [16]
  peptide microarray binding signal: 0.00348 ± 4.9e-05
[4]; [15]
  peptide microarray binding signal: 0.00113 ± 8.4e-05
[4]; [16]
  peptide microarray binding signal: 0.00427 ± 0.00011

## KRHRKVLRDNIQG [H4 16-28 K R H Rme2a Kme3 V L R D N I Q G]
[1]; peptide modifications: H4R19me2a H4K20me3, binder concentration: 50 nM
  peptide microarray binding signal: 0.0152 ± 0.00067
[1]; peptide modifications: H4R19me2a H4K20me3, binder concentration: 500 nM
  peptide microarray binding signal: 0.0166 ± 0.00049
[2]; peptide modifications: H4R19me2a H4K20me3, binder concentration: 10 nM
  peptide microarray binding signal: 0.0209 ± 0.00068
[2]; peptide modifications: H4R19me2a H4K20me3, binder concentration: 100 nM
  peptide microarray binding signal: 0.0392 ± 0.009
[3]; [17]
  peptide microarray binding signal: 0.0145 ± 0.0019
[3]; [18]
  peptide microarray binding signal: 0.00981 ± 0.00045
[4]; [17]
  peptide microarray binding signal: 0.0143 ± 0.0024
[4]; [18]
  peptide microarray binding signal: 0.0104 ± 0.00022

## KRHRKVLRDNIQG [H4 16-28 K R H Rme2a K V L R D N I Q G]
[1]; peptide modifications: H4R19me2a, binder concentration: 500 nM
  peptide microarray binding signal: 4.76e-05 ± 5.2e-07
[2]; peptide modifications: H4R19me2a, binder concentration: 100 nM
  peptide microarray binding signal: 0.000213 ± 2.5e-06
[3]; [19]
  peptide microarray binding signal: 5.66e-05
[4]; [19]
  peptide microarray binding signal: 1.51e-05 ± 1.7e-07

## KRHRKVLRDNIQG [H4 16-28 K R H Rme2s Kme V L R D N I Q G]
[1]; peptide modifications: H4R19me2s H4K20me1, binder concentration: 50 nM
  peptide microarray binding signal: 0.00379 ± 5.5e-05
[1]; peptide modifications: H4R19me2s H4K20me1, binder concentration: 500 nM
  peptide microarray binding signal: 0.00586 ± 0.00025
[2]; peptide modifications: H4R19me2s H4K20me1, binder concentration: 10 nM
  peptide microarray binding signal: 0.0101 ± 0.00023
[2]; peptide modifications: H4R19me2s H4K20me1, binder concentration: 100 nM
  peptide microarray binding signal: 0.0192 ± 0.00073
[3]; [20]
  peptide microarray binding signal: 0.0013 ± 1.8e-05
[3]; [21]
  peptide microarray binding signal: 0.002568 ± 2.3e-05
[4]; [20]
  peptide microarray binding signal: 0.000831 ± 4.3e-05
[4]; [21]
  peptide microarray binding signal: 0.001614 ± 1.6e-05

## KRHRKVLRDNIQG [H4 16-28 K R H Rme2s Kme2 V L R D N I Q G]
[1]; peptide modifications: H4R19me2s H4K20me2, binder concentration: 50 nM
  peptide microarray binding signal: 0.003511 ± 2.9e-05
[1]; peptide modifications: H4R19me2s H4K20me2, binder concentration: 500 nM
  peptide microarray binding signal: 0.00548 ± 0.00047
[2]; peptide modifications: H4R19me2s H4K20me2, binder concentration: 10 nM
  peptide microarray binding signal: 0.00937 ± 0.00061
[2]; peptide modifications: H4R19me2s H4K20me2, binder concentration: 100 nM
  peptide microarray binding signal: 0.0138 ± 0.0027
[3]; [22]
  peptide microarray binding signal: 0.00208 ± 0.0003
[3]; [23]
  peptide microarray binding signal: 0.00325 ± 0.00014
[4]; [22]
  peptide microarray binding signal: 0.000966 ± 0.00022
[4]; [23]
  peptide microarray binding signal: 0.00225 ± 0.00011
